In all, about 69,000 compounds went through this assay and about 8,600 (12%) showed an effect of 50% or more. The sample as a whole holds a higher share of strong results than the screen did.
Each compound was assayed on Plasmodium berghei (assay: Screen against P. berghei liver stage (PbLuc), transformed with Luciferase, at 10uM). Conditions: tested at 10 uM.
Format: functional, HepG2
CC1(C)[C@H](Cc2cc(CO)on2)C[C@@H]1N(CC1CC1)CC1CC1 was tested, and the INHIBITION was 27.2%. CC(C)NC(=O)C1(Cc2ccccc2-c2cccs2)CCNC1 (configuration not stated) was tested, and the INHIBITION was 41.2%. With COc1nn(C)cc1C(=O)N1CCC(c2nnc(-c3ccsc3)o2)CC1 the INHIBITION was 43.3%. Compound Cc1n[nH]c2c1C(c1ccc(Cl)cc1)SCC(=O)N2 (configuration not stated) has an INHIBITION of 46.7%. With CCn1nc(C)c2c1cnn2CCNS(C)(=O)=O the INHIBITION was 16.8%. In the case of c1cnc(N2CCO[C@H]3CN(CC4CCOC4)C[C@H]32)cn1 (some centres not stated), the INHIBITION is reported as 44.8%. In the case of O=C(CN(C1=NCCCCC1)c1ccc(Cl)cc1)c1ccccc1, the INHIBITION is reported as 59.8%. In the case of COc1c(C(=O)NCc2cnn(C)c2C)nnn1Cc1ccccc1, the INHIBITION is reported as 40.8%. CCCn1nc(C)c(C(=O)N(C)[C@@H]2CC[C@@H](OC)[C@@H]2O)c1C was tested, and the INHIBITION was 40.65%. With CN(C)Cc1cnc2n1CCN(C(=O)Cc1cccc(F)c1)CC2 the INHIBITION was 37.9%. Compound CCN(CCN(C)C)c1nc(CCN)nc2sc(C)c(C)c12 has an INHIBITION of 71%. In the case of OC1(CNCCSCc2ccccc2)CCCNC1 (configuration not stated), the INHIBITION is reported as 55.4%. With CC(C)CCNC(=O)c1ccc(Cl)c(NS(C)(=O)=O)c1 the INHIBITION was 54.4%. CC(C)n1[nH]c(=O)c2c1NC(=O)CC2c1cccc(Br)c1 (configuration not stated) was tested, and the INHIBITION was -6.61%. Cc1nn(Cn2ccc(C(=O)N3CCC(C)CC3)n2)c(C)c1Cl showed an INHIBITION of -20.8%. In the case of c1cnn(CC2CCCN2c2ncnc3ccsc23)c1 (configuration not stated), the INHIBITION is reported as 57.8%. For CC(C)c1noc(CN2CCC(C3CCCCCN3S(C)(=O)=O)CC2)n1 (configuration not stated), the INHIBITION was 34%. With CC(C)Cc1nc(CSC2CCCN(c3cnn(C)c3)C2=O)no1 (configuration not stated) the INHIBITION was 20.1%. In the case of Cn1ccc(NC(=O)CN2C[C@@H]3CC[C@H]2CN(S(C)(=O)=O)C3)n1, the INHIBITION is reported as 53.3%. Cc1cccc(NC(=O)N2CCN(Cc3noc(C4CC4)n3)CC2)c1 was tested, and the INHIBITION was 46.2%. With CCCc1noc2ncc(C(=O)N3CCCC3c3cnn(C)c3)cc12 (configuration not stated) the INHIBITION was -29.1%. With O=C(c1ccnn1-c1ccc2ccccn12)N1CCOCC1 the INHIBITION was 13.1%. CCCc1n[nH]c(C2CN(Cc3nnc(C4CC4)o3)CCO2)n1 (configuration not stated) showed an INHIBITION of 52%. Cc1nc(C)n(CC2CCCN(c3ncnc4c3CCC4)C2)n1 (configuration not stated) was tested, and the INHIBITION was 80.8%. With CC(=O)N1CCCC(c2ccc(N3CCOCC3)cn2)C1 (configuration not stated) the INHIBITION was -4.51%. In the case of COCCN1CCOCC12CCN(c1cnccn1)CC2, the INHIBITION is reported as 42.1%. COc1ccc(CN2CCCC2)cc1Oc1ccc(NC(C)=O)cc1 showed an INHIBITION of -5.47%. c1cc(C2CCCN2CC2CCCCC2)n[nH]1 (configuration not stated) showed an INHIBITION of -12.3%. For O=C(CCc1ccc(F)c(F)c1)N1CCCCC1Cn1cccn1 (configuration not stated), the INHIBITION was 21.5%. For CN1CCCC1c1cncc(C(=O)NCC2CC2)n1 (configuration not stated), the INHIBITION was -80%. Cc1nccc(C2CCCCN2Cc2cccc(F)c2)n1 (configuration not stated) gave an INHIBITION of 43.6%. In the case of CC1(C(=O)NC2CCCC2)CCCN(c2ncccn2)C1 (configuration not stated), the INHIBITION is reported as 0.301%. For CC(C)(C)C(=O)N1C[C@H](c2ccsc2)[C@H]2CN(C3CCCCC3)CC[C@H]21, the INHIBITION was 50.8%. CC(C)Cn1cc(NC(=O)N2CCCC2)cn1 showed an INHIBITION of -37.8%. Compound O=C(NCc1ccc(-n2cncn2)nc1)c1cc(Cl)c2c(c1)OCCO2 has an INHIBITION of 9.54%. For CN1CCCN(c2ccc(F)cc2CNC(=O)c2ccsc2)CC1, the INHIBITION was 79.7%. In the case of CCOCCN1Cc2cnn(C)c2C(COCC)C1 (configuration not stated), the INHIBITION is reported as 42.7%. For O=C1OCCN1c1cccc(CNS(=O)(=O)Cc2ccc(F)cc2)c1, the INHIBITION was 18.9%. In the case of CN(CC(=O)N1CCCN(Cc2cscn2)CC1)c1cnccn1, the INHIBITION is reported as 13.9%. In the case of c1cncc(-c2noc(CNC3CCc4ncnn4C3)n2)c1 (configuration not stated), the INHIBITION is reported as 29.4%. Work on C=C(C)CN1CCC(C(=O)c2cc(F)ccc2F)CC1 yielded an INHIBITION of 5.03%. Compound Cc1ccc(N2CCC3(CCN(C(=O)c4ccnnc4)CC3)CC2)nn1 has an INHIBITION of -6.21%. Work on CN(C)S(=O)(=O)N1C[C@H]2CC[C@@H](C1)N(CCC(=O)NCc1ccco1)C2 yielded an INHIBITION of 66.9%. For CCOC[C@@]12CCC[C@@H]1CN(C(=O)COc1ccccc1OC)C2, the INHIBITION was 10.4%. In the case of O=C(NC1CC1)N1CC[C@H](OCC2CC2)[C@@H]1Cc1cccnc1, the INHIBITION is reported as 29%. Compound COc1cc(C)sc1C(=O)NCCNc1ccccc1 has an INHIBITION of 43.1%. Compound COc1ccc(Oc2cc(CN)ccn2)cc1 has an INHIBITION of 62.4%. Work on Cn1ccnc1C1(O)CCN(C(=O)Cc2ccccc2)CC1 yielded an INHIBITION of 7.635%. For CCOc1cccc2c1OCC(=O)N(c1ccc(N(C)C)cc1)C2, the INHIBITION was 45.5%. Work on Cc1nc2cc(C3CCOCC3)nn2c(NCC2COCCO2)c1C (configuration not stated) yielded an INHIBITION of 32.75%. O=c1oc2ccccc2n1CCCN1CCCC1c1ccc(O)cc1 (configuration not stated) gave an INHIBITION of 6.61%. CCC(C)(C)C(=O)N1CCN(C2=NCC(C)S2)CC1 (configuration not stated) showed an INHIBITION of -87.7%. O=C([C@H]1CCCO1)N1CCN(CCn2cccn2)c2ncccc2C1 showed an INHIBITION of 30.3%. CN(C1CCN(c2ccccn2)CC1)S(=O)(=O)c1ccc(F)cc1 gave an INHIBITION of 8.13%. Compound CC(C)(O)CCc1cccc(C(=O)N2CCC3(CCOCC3)CC2)c1 has an INHIBITION of -147%. COc1ccc2c(c1)OCC(CNC(=O)NC(C)(C)C)C2 (configuration not stated) was tested, and the INHIBITION was 31%. For Cc1nccn1CC1CCCN1CCCc1nc(-c2cccs2)no1 (configuration not stated), the INHIBITION was 68.4%. Compound Cc1cnn(CC2CN(Cc3csc(C(C)C)n3)CCO2)c1 (configuration not stated) has an INHIBITION of 9.64%. For CCN(CC)C1COc2ccc(Br)cc2C1=O (configuration not stated), the INHIBITION was 39.7%. In the case of CNC(=O)c1ccc(C2CN(Cc3ccc(F)cc3)CCO2)nc1 (configuration not stated), the INHIBITION is reported as 2.55%. CCc1cc(N[C@H](C(N)=O)C(C)C)n2nc(C)c(C)c2n1 was tested, and the INHIBITION was 16.3%. Work on CC(C(=O)N(C)Cc1noc(C2CCC2)n1)N1CCc2ccccc2C1 (configuration not stated) yielded an INHIBITION of 25.8%. CCCN1CCCN(c2ncccc2C(=O)N2CCCCC2)CC1 showed an INHIBITION of 25.1%. CCN(CC)CCNC(=O)c1cnc(-c2ccccc2)nc1 gave an INHIBITION of -8.07%. Cc1nn(C)c(C)c1S(=O)(=O)N1C[C@@H]2C[C@@H](C)O[C@@H]2C1 was tested, and the INHIBITION was 8.74%. CO[C@H]1CN(C(=O)c2ccc3oc(C)cc3c2)CC[C@@]12CCCO2 gave an INHIBITION of 21.6%. CCN(Cc1cccc2c1OCCO2)C(=O)NC(C)(C)C was tested, and the INHIBITION was 51.1%. COc1cc(C(=O)NS(=O)(=O)c2cccc(C#N)c2)cc(OC)c1C gave an INHIBITION of 22.3%. CN(CC(O)C(F)(F)F)C(=O)Nc1cccc(N2CCCC2)c1 (configuration not stated) gave an INHIBITION of -16.4%. Work on CCCS(=O)(=O)N1CCN(CCCO)CC1 yielded an INHIBITION of 11.5%. Work on Cc1ccc(CC(=O)N2CCOC(c3ncc(CN(C)C)[nH]3)C2)s1 (configuration not stated) yielded an INHIBITION of 7.19%. C[C@H](N)C(=O)N1CCC(c2[nH]ncc2-c2ccccc2)CC1 was tested, and the INHIBITION was -15.65%.

From ChEMBL document CHEMBL4513216, “Probing the Open Global Health Chemical Diversity Library for Multistage-Active Starting Points for Next-Generation Antimalarials” (ACS Infect Dis, 2020)
